Compounds without any hit were thinned out: in the full panel of roughly 83,000, 20% have a hit.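 Plates (96-well) were seeded with cells, treated with compound at one concentration, and incubated for 48 hours before percent growth was determined.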 Activity calls are given as the source filed them. Rule for the calls: active = growth percent below 10; inactive = the rest.

The subject of the test is NCI-H23 lung. As to the kind of experiment: NCI-60 one-dose screen, 48 h (100 = growth as untreated, 0 = no growth, -100 = all killed). Particulars: 10 µM unless noted.
As for `Clc1cccc(Nc2ncnc3ccc(-c4cnc5[nH]ccc5c4)cc23)c1`, the growth was 84.4% (inactive).
Consider `Nc1cc(C(=O)NC[C@H]2CN(c3ccc(N4CCC(C(=O)O)CC4)cc3)C(=O)O2)ccc1Cl`, for which the growth is 95.1% (inactive).
Take `N#CSCC1CC(O)(c2ccccc2)CC(c2ccc(F)cc2)O1` (stereo not drawn): the growth is 20.5% (inactive).
Consider `CCOC(=O)c1ccc2c(c1)nc(-c1ccccc1)n2C1CCCCC1`, for which the growth is 90.3% (inactive).
In the case of `Cc1cn(-c2cc(NC(=O)c3cncc(C#Cc4cnc(N)c5ncccc45)c3)cc(C(F)(F)F)c2)cn1` it was 43.5% (inactive).
Regarding `CCN(CC)Cc1cc(C=C2C(=O)NC(=S)NC2=O)cc(OC)c1O`, the growth was 98.1% (inactive).
Consider `COc1cc(/C=C/C(=O)c2ccc(F)cc2)ccc1OCCCCOc1ccc(/C=C/C(=O)c2c(C)nc3ccccc3c2C)cc1OC`, for which the growth was 74.9% (inactive).
Turning to `O=C1/C(=C/c2cccc(F)c2)CN(C(=O)C(Cl)Cl)C/C1=C\c1cccc(F)c1`, the growth is -75.3% (active).
In the case of `N#Cc1ccc(O)c(C2=NCC(c3ccccc3)O2)c1` (stereo not drawn) it was 44.6% (inactive); in that of `N=C(N)c1ccc(-c2ccc(-c3ccccc3)o2)cc1`, 3.73% (active).
For `COC12C=C/C(=C(/C(=O)OCc3ccncc3)C(=O)CCCCCCCCC3(OC)C=C/C(=C(/C(=O)OCc4ccncc4)C(=O)CCCCCCCC1)O3)O2`, the growth was -61.1% (active).
For the molecule `COC(=O)/C=C1/SC(=Nc2cccc(OC)c2)N(CCc2c[nH]c3ccc(O)cc23)C1=O`, the growth is 76.1% (inactive).
Turning to `Cn1ccnc1C(=O)/C=C/c1ccc(CC(=O)Nc2cc(C(F)(F)F)cc(C(F)(F)F)c2)cc1`, the growth was 85.4% (inactive).

These data come from PubChem BioAssay (NCI).
